According to PubChem BioAssay (NCI):
This is part of a sample that, as a whole, favours compounds with a hit. Of some 83,000 tested, about 20% had one in any assay.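 How to read the values: 0–100, growth inhibition (40 = 60% inhibited); 0, no net growth; -100 to 0, cell death (-40 = 40% of starting cells died; -100 = all dead).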 Unmarked numbers belong to inactive results. The source made the active and inactive calls. Rule for the calls: active = growth percent below 10; inactive = the rest.

Tests used:
Experiment in all cases: NCI-60 one-dose screen, 48 h (100 = growth as untreated, 0 = no growth, -100 = all killed)
Settings in all cases: 10 µM
[1] = test system: K-562 leukemia
[2] = test system: MALME-3M melanoma
[3] = test system: MDA-MB-231 breast
[4] = test system: SF-268 CNS
[5] = test system: SF-295 CNS
[6] = test system: SF-539 CNS
[7] = test system: UACC-257 melanoma
[8] = test system: M14 melanoma
[9] = test system: HCT-15 colon
[10] = test system: SNB-75 CNS
[11] = test system: SNB-19 CNS
[12] = test system: U251 CNS
[13] = test system: PC-3 prostate
[14] = test system: SK-MEL-5 melanoma
[15] = test system: UACC-62 melanoma
[16] = test system: LOX IMVI melanoma
[17] = test system: SK-MEL-2 melanoma
[18] = test system: HT29 colon
[19] = test system: SK-MEL-28 melanoma

## Cc1cc(O)c(C(C)(C)C)cc1Sc1cc(C(C)(C)C)c(O)cc1C
[1]
  growth: 14.6%
[2]
  growth: 73.7%
[3]
  growth: -9.88% (active)
[4]
  growth: 49.4%
[5]
  growth: 53.4%
[6]
  growth: 77.8%
[7]
  growth: 30.9%
[8]
  growth: 0.358% (active)
[9]
  growth: 44.3%
[10]
  growth: 54.2%
[11]
  growth: 81%
[12]
  growth: 60%
[13]
  growth: 22.5%
[14]
  growth: 33.7%
[15]
  growth: 16.3%
[16]
  growth: 63.9%
[17]
  growth: 72.6%

## COC(=O)C(=C\c1ccc2c(c1)OCO2)/C(=C/c1ccc2c(c1)OCO2)C(=O)OC
[1]
  growth: 108%
[2]
  growth: 101%
[3]
  growth: 107%
[4]
  growth: 96%
[5]
  growth: 95.3%
[6]
  growth: 96.1%
[7]
  growth: 108%
[8]
  growth: 99.4%
[9]
  growth: 97.8%
[18]
  growth: 88.9%
[10]
  growth: 87.7%
[11]
  growth: 106%
[12]
  growth: 98.5%
[13]
  growth: 93.8%
[14]
  growth: 101%
[15]
  growth: 98.6%
[16]
  growth: 90.8%
[19]
  growth: 103%
[17]
  growth: 102%

## O=C(CC(c1ccccc1)N1CCOCC1)c1ccccc1 (stereo unspecified)
[1]
  growth: 27.9%
[2]
  growth: 87.6%
[3]
  growth: 98.6%
[4]
  growth: 91.8%
[5]
  growth: 94.9%
[6]
  growth: 97.5%
[7]
  growth: 80.5%
[8]
  growth: 95.8%
[9]
  growth: 92.2%
[18]
  growth: 90.1%
[10]
  growth: 85.8%
[11]
  growth: 85%
[12]
  growth: 80.8%
[13]
  growth: 72.1%
[14]
  growth: 97.2%
[15]
  growth: 93.6%
[16]
  growth: 89%
[17]
  growth: 94.7%

## CC/C(=N\N=C(/CC)c1ccc(Br)cc1)c1ccc(Br)cc1
[1]
  growth: 109%
[2]
  growth: 90.5%
[3]
  growth: 103%
[4]
  growth: 103%
[5]
  growth: 93.9%
[6]
  growth: 99.3%
[7]
  growth: 108%
[8]
  growth: 98.3%
[10]
  growth: 89.9%
[11]
  growth: 108%
[12]
  growth: 105%
[13]
  growth: 94.2%
[14]
  growth: 104%
[15]
  growth: 87.9%
[16]
  growth: 98.7%
[19]
  growth: 104%
[17]
  growth: 97.3%

## COc1ccc2c(c1)[n+]([O-])c(C#N)c(NC(=O)c1ccco1)[n+]2[O-]
[1]
  growth: 92.8%
[2]
  growth: 103%
[3]
  growth: 92.3%
[4]
  growth: 107%
[5]
  growth: 99.9%
[6]
  growth: 107%
[8]
  growth: 104%
[9]
  growth: 99%
[18]
  growth: 101%
[10]
  growth: 110%
[11]
  growth: 95.6%
[12]
  growth: 98.5%
[13]
  growth: 179%
[14]
  growth: 79.3%
[15]
  growth: 98.2%
[16]
  growth: 95.1%
[19]
  growth: 120%
[17]
  growth: 101%

## CCCCN(CCCC)CCCCCCCCC(O)c1cc2ccccc2c2ccccc12 (stereo unspecified)
[1]
  growth: 22.6%
[2]
  growth: 76.8%
[3]
  growth: 56.2%
[4]
  growth: 65.9%
[5]
  growth: 77.5%
[6]
  growth: 74.6%
[7]
  growth: 91.4%
[8]
  growth: 45.7%
[9]
  growth: 34.6%
[18]
  growth: 32.9%
[10]
  growth: 61.8%
[11]
  growth: 67.9%
[12]
  growth: 49.3%
[13]
  growth: 45.2%
[14]
  growth: 70%
[15]
  growth: 61.8%
[16]
  growth: 49.2%
[19]
  growth: 79.6%
[17]
  growth: 84.7%

## Cc1cccc(Cl)c1NC(=O)c1ccc2nc(NC(=O)NC3CCN(C)CC3)sc2c1
[1]
  growth: 7.86% (active)
[2]
  growth: 60.8%
[3]
  growth: 96.7%
[4]
  growth: 86%
[5]
  growth: 83.5%
[6]
  growth: 44.3%
[7]
  growth: 84.7%
[8]
  growth: 104%
[9]
  growth: 101%
[18]
  growth: 29.6%
[10]
  growth: 6.73% (active)
[11]
  growth: 102%
[12]
  growth: 80.5%
[13]
  growth: 69.7%
[14]
  growth: 71.6%
[15]
  growth: 106%
[16]
  growth: 79.7%
[19]
  growth: 108%
[17]
  growth: 126%

## COC(=O)c1ccc(=O)oc1
[1]
  growth: 86.8%
[2]
  growth: 101%
[3]
  growth: 98.1%
[4]
  growth: 104%
[5]
  growth: 102%
[6]
  growth: 95.8%
[7]
  growth: 100%
[8]
  growth: 101%
[18]
  growth: 113%
[10]
  growth: 91.1%
[11]
  growth: 103%
[12]
  growth: 97.4%
[13]
  growth: 91.5%
[14]
  growth: 103%
[15]
  growth: 93.6%
[16]
  growth: 98.4%
[17]
  growth: 91.9%

## O=C(Cc1csc2nc(-c3ccc(Cl)cc3)cn12)N/N=C/c1ccccc1O
[1]
  growth: 41%
[2]
  growth: 74.5%
[3]
  growth: 35.5%
[4]
  growth: 37.9%
[5]
  growth: 37.6%
[6]
  growth: 67.3%
[7]
  growth: 46.5%
[8]
  growth: 47.1%
[9]
  growth: 17.2%
[18]
  growth: 82.1%
[10]
  growth: 68.6%
[11]
  growth: 60.8%
[12]
  growth: 42.2%
[13]
  growth: 55.2%
[14]
  growth: 45.8%
[15]
  growth: 46%
[16]
  growth: 38.6%
[17]
  growth: 75.8%

## CCN(CC)CCCC(C)Nc1ccc2ccc(Cl)cc2n1 (stereo unspecified)
[1]
  growth: 95.6%
[2]
  growth: 115%
[3]
  growth: 90.3%
[4]
  growth: 96.8%
[5]
  growth: 95.3%
[6]
  growth: 101%
[8]
  growth: 103%
[9]
  growth: 102%
[18]
  growth: 86.1%
[10]
  growth: 77%
[11]
  growth: 104%
[12]
  growth: 92.7%
[13]
  growth: 90.5%
[14]
  growth: 97.7%
[15]
  growth: 103%
[16]
  growth: 95%
[19]
  growth: 106%
[17]
  growth: 117%

## N#Cc1cc(-c2cc3ccccc3o2)oc1N
[1]
  growth: 2.52% (active)
[2]
  growth: -5.2% (active)
[3]
  growth: -27.1% (active)
[4]
  growth: 29%
[5]
  growth: -28.1% (active)
[6]
  growth: -45% (active)
[8]
  growth: 26.4%
[9]
  growth: 9.98% (active)
[18]
  growth: 7.97% (active)
[10]
  growth: 24.4%
[11]
  growth: 24.5%
[12]
  growth: 3.63% (active)
[13]
  growth: -24.5% (active)
[14]
  growth: -86.7% (active)
[15]
  growth: 29.2%
[16]
  growth: 3.98% (active)
[19]
  growth: 41.2%

## CN1CCC2(CC1)NC(=O)c1c(c3ccc(Cl)c(Cl)c3n1C)C2C#N (stereo unspecified)
[1]
  growth: 80.1%
[2]
  growth: 98.3%
[3]
  growth: 55%
[4]
  growth: 67.4%
[5]
  growth: 94.9%
[6]
  growth: 76%
[7]
  growth: 65.2%
[8]
  growth: 23.8%
[9]
  growth: 82.6%
[18]
  growth: 44.8%
[10]
  growth: 34.3%
[11]
  growth: 77.8%
[12]
  growth: 90.6%
[13]
  growth: 67.1%
[14]
  growth: 37.8%
[15]
  growth: -69.4% (active)
[16]
  growth: 76.6%
[19]
  growth: 70.4%
[17]
  growth: 99.6%

## O=C1NC(=O)c2ncccc21
[1]
  growth: 107%
[2]
  growth: 114%
[3]
  growth: 116%
[4]
  growth: 103%
[5]
  growth: 89.7%
[6]
  growth: 101%
[7]
  growth: 102%
[8]
  growth: 99.9%
[9]
  growth: 101%
[10]
  growth: 98%
[12]
  growth: 106%
[13]
  growth: 107%
[14]
  growth: 95.1%
[15]
  growth: 112%
[16]
  growth: 101%
[19]
  growth: 110%

## Clc1nc(Cl)c2c(ncn2C/C=C\Cn2cnc3c(Cl)nc(Cl)nc32)n1
[1]
  growth: -20.6% (active)
[2]
  growth: -84.8% (active)
[3]
  growth: -100% (active)
[4]
  growth: 6.36% (active)
[5]
  growth: -10.7% (active)
[6]
  growth: -71.6% (active)
[8]
  growth: -10.5% (active)
[9]
  growth: -85.4% (active)
[18]
  growth: -30.6% (active)
[10]
  growth: -28.9% (active)
[11]
  growth: -15.6% (active)
[12]
  growth: -93.6% (active)
[13]
  growth: -96.2% (active)
[14]
  growth: -91% (active)
[15]
  growth: -79% (active)
[16]
  growth: -94.2% (active)
[19]
  growth: -50.3% (active)
[17]
  growth: 5.02% (active)

## CCN(CC)CCSCCCNc1c2ccc(Cl)cc2nc2ccc(OC)cc12
[1]
  growth: -13.3% (active)
[2]
  growth: -69.1% (active)
[3]
  growth: -59.9% (active)
[4]
  growth: -39.2% (active)
[5]
  growth: -79% (active)
[6]
  growth: -75.2% (active)
[7]
  growth: -77.1% (active)
[8]
  growth: -73.7% (active)
[9]
  growth: -30.8% (active)
[18]
  growth: -58.1% (active)
[10]
  growth: -97.8% (active)
[11]
  growth: -38.4% (active)
[12]
  growth: -70.6% (active)
[13]
  growth: -30.3% (active)
[14]
  growth: -99.1% (active)
[15]
  growth: -72.9% (active)
[16]
  growth: -80% (active)
[19]
  growth: -67% (active)
[17]
  growth: -77.5% (active)

## CCN(CC)CCCC(C)Nc1nc(-c2ccc(OC)cc2)nc2cc(Cl)ccc12 (stereo unspecified)
[1]
  growth: 44.3%
[2]
  growth: 79.2%
[3]
  growth: 28.9%
[4]
  growth: 60.1%
[5]
  growth: 89.7%
[6]
  growth: 62%
[7]
  growth: 46%
[8]
  growth: -29% (active)
[9]
  growth: 49.9%
[18]
  growth: 27.9%
[10]
  growth: 59.6%
[11]
  growth: 74.6%
[12]
  growth: 57%
[13]
  growth: 48.4%
[14]
  growth: 0.434% (active)
[15]
  growth: -46.9% (active)
[16]
  growth: 32.8%
[19]
  growth: -70% (active)
[17]
  growth: 98.2%

## COc1ccc(/C(=C2/O[C@@H]([C@H]3COC(C)(C)O3)[C@H]3OC(C)(C)O[C@@H]23)c2cc(OC)c(OC)c(OC)c2)cc1O
[1]
  growth: 10.2%
[2]
  growth: 69.6%
[3]
  growth: 54.5%
[4]
  growth: 37.8%
[5]
  growth: 77.6%
[6]
  growth: 21.5%
[7]
  growth: 126%
[8]
  growth: 19.5%
[9]
  growth: 32.5%
[10]
  growth: 24.3%
[11]
  growth: 27.6%
[12]
  growth: 61.2%
[13]
  growth: 29.4%
[14]
  growth: 61.8%
[15]
  growth: 82.9%
[16]
  growth: 47.6%

## O=C(C[n+]1ccccc1)c1ccc2ccccc2c1
[1]
  growth: 86.6%
[2]
  growth: 92.4%
[3]
  growth: 95.2%
[4]
  growth: 103%
[5]
  growth: 88.2%
[6]
  growth: 97.3%
[7]
  growth: 92.6%
[8]
  growth: 94%
[9]
  growth: 109%
[18]
  growth: 92%
[10]
  growth: 75.1%
[12]
  growth: 95.3%
[13]
  growth: 87.8%
[14]
  growth: 102%
[15]
  growth: 96%
[16]
  growth: 99.8%
[17]
  growth: 112%
